The values that follow come from PubChem BioAssay AID1347150 (National Center for Advancing Translational Sciences (NCATS), 2019).

Results filed as inconclusive are left out. Active and inactive are the calls of the source. The call rests on the fitted dose curve; in most records, active means well fitted curve in the direction sought with a large enough effect; inconclusive means small, poorly fitted or top-dose-only effect, or another doubt; inactive means no such curve, though single readings can be large or run the other way.

This experiment deals with Zika virus NS2B-NS3 protease (linked). Description: Optimization screen NINDS AMC qHTS for Zika virus inhibitors: Linked NS2B-NS3 protease assay. The following applies: recombinant linked NS2B-NS3 protease, AMC fluorogenic substrate; series mostly up to 52.5 µM. An excerpt: Avindra Nath, Ph.D., National Institute of Neurological Disorders and Stroke (NINDS), Bethesda, MD
Radhakrishnan Padmanabhan, Ph.D., Georgetown University (GU), Washington D.C.
Zika Virus causes congenital defects, including microcephaly and is associated with Guillain-Barre syndrome, eningoencephalitis and myelitis in infected adult. […] Using a target-based approach, we hope to establish a screening paradigm to uncover novel, cell-active NS2B-NS3 protease (Zika Virus) specific inhibitors from NCATS' collection of small molecules using qHTS.
Four assay panel was created to identify potential Zika Virus inhibitors. Namely, (1) GU unlinked NS2B-NS3 AMC tagged protease qHTS, (2) GU unlinked NS2B-NS3 Rhodamine tagged protease qHTS, (3) NINDS linked NS2B-NS3 AMC tagged protease qHTS, (4) NINDS linked NS2B-NS3 Rhodamine tagged protease qHTS. Active compounds were re-acquired and re-screened to confirm inhibition. Inhibitors were further screened against various confirmatory and counterscreens in dose response format.
Early Translation Branch (ETB)
National Center for Advancing Translational Sciences (NCATS), Rockville, MD
National Institute of Health (NIH), Bethesda, Maryland
For the linked assay, Nath lab (NINDS) provided the purified linked NS2B-NS3 protease which is consists of hydrophilic domain of NS2B linked to the NS3 protease domain by a flexible (-GGGGSGGGG-) linker. Control compound aprotinin is obtained from Thermo Scientific (#78432; Waltham, Massachusetts). NS2B-NS3 AMC substrate (Bz-Nle-Lys-Arg-Arg-AMC; Nle-KRR-AMC) purchased from Bachem (#I-1995; Torrance, CA). Ac-VKTGKR-AMC purchased from Genscript or Bachem, Ac-FAAGKR-AMC purchased from Genscript, Ac-GLVKRR-AMC purchased from Genscript, Ac-LKKR-AMC purchased from Genscript.
NINDS AMC linked NS2B-NS3 protease qHTS protocol:
Briefly, 3 microL of Zika virus linked NS2B-NS3 protease (1 nM for linked final concentration), in assay buffer (10 mM Tris-HCl pH 8.0 with 0.01% Tween 20) was dispensed into a 1,536-well solid-bottom black plate (Greiner Bio One, Monroe, NC). Twenty-three nL of compounds (final concentration range 7.28 nM to 114 microM) or control Aprotinin (final concentration range 3.47 nM to 114 microM) were transferred via Wako Pin-tool (Wako Automation, Richmond, VA). Samples were incubated (room temperature, protected from light) for 15 minutes followed by a 1 microL AMC substrate addition of (final concentration of 10 microM; Km = 18.3 µM). Plates were then read immediately on a ViewLux High-throughput CCD imager (PerkinElmer, Waltham, MA) equipped with standard UV fluorescence optics (340(30) nm excitation, 450(20) nm emission) then incubated (room temperature, protected from light) for 15 minutes (~20% conversion). The change in fluorescence intensity over the 15-minute reaction period was normalized against no-inhibitor and no-enzyme controls and the resulting percent inhibition data were fitted to a 4-parameter Hill equation. Aprotinin was used as the intraplate control.
On the technique in general: In qHTS, concentration-response curves come from the screen itself.
For `C[C@H]1O[C@@H](O[C@H]2[C@@H](O)C[C@H](O[C@H]3[C@@H](O)C[C@H](O[C@H]4CC[C@@]5(C)[C@H](CC[C@@H]6[C@@H]5CC[C@]5(C)[C@@H](C7=CC(=O)OC7)CC[C@]65O)C4)O[C@@H]3C)O[C@@H]2C)C[C@H](O)[C@@H]1O`, the outcome was inactive.
On to `CC[C@H](C)[C@H]1O[C@]2(C=C[C@@H]1C)C[C@@H]1C[C@@H](C/C=C(\C)[C@@H](O[C@H]3C[C@H](OC)[C@@H](O[C@H]4C[C@H](OC)[C@@H](O)[C@H](C)O4)[C@H](C)O3)[C@@H](C)/C=C/C=C3\CO[C@@H]4[C@H](O)C(C)=C[C@@H](C(=O)O1)[C@]34O)O2`, for which the result was inactive.
In the case of `CN1CC[C@@]23CCCCC2C1Cc1ccc(O)cc13` (stereo partly specified) it was “inactive”.
In the case of `C[C@@H]1O[C@@H](O[C@H]2C[C@@H](O)[C@]3(CO)C4C(CC[C@]3(O)C2)[C@@]2(O)CC[C@H](C3=CC(=O)OC3)[C@@]2(C)C[C@H]4O)[C@H](O)[C@H](O)[C@H]1O` (stereo partly specified) it was “inactive”; in that of `Cc1ccc2c(c1)[C@]13CCCC[C@@H]1[C@H](C2)N(C)CC3`, “inactive”; in that of `C[C@H]1O[C@@H](O[C@H]2[C@@H](O)C[C@H](O[C@H]3[C@@H](O)C[C@H](O[C@H]4CC[C@]5(C)C6CC[C@]7(C)[C@@H](C8=CC(=O)OC8)CC[C@]7(O)C6CC[C@@H]5C4)O[C@@H]3C)O[C@@H]2C)C[C@H](O)[C@@H]1O` (stereo partly specified), “inactive”.
Consider `CO[C@H]1[C@@H](O)CC(OC2[C@@H](O)CC(OC3[C@@H](O)C[C@H](OC4CC[C@@]5(C)C(CCC6C5CC(O)[C@]5(C)[C@H](C7=CC(=O)OC7)CCC65O)C4)O[C@@H]3C)O[C@@H]2C)O[C@@H]1C` (stereo partly specified), for which the result was inactive.
As for `CC1OC(O[C@H]2C[C@@H](O)[C@]3(CO)[C@H]4[C@H](O)C[C@]5(C)[C@@H](C6=CC(=O)OC6)CC[C@]5(O)[C@@H]4CC[C@]3(O)C2)C(O)C(O)C1O` (stereo partly specified), the entry is “inactive”; as for `C[C@@H]1[C@@H]2Cc3ccc(O)cc3[C@@]1(C)CCN2CC1CC1`, “inactive”.
In the case of `C=CCN1CC[C@]23CCCCC2[C@H]1Cc1ccc(O)cc13` (stereo partly specified), the outcome was inactive.
Take `C[C@@H]1O[C@@H](O[C@H]2C[C@@H](O)[C@]3(CO)[C@H]4[C@H](O)C[C@]5(C)[C@@H](C6=CC(=O)OC6)CC[C@]5(O)[C@@H]4CC[C@]3(O)C2)[C@H](O)[C@H](O)[C@H]1O`: the outcome was inactive.
In the case of `C=CCN1CCC2(C)c3cc(O)ccc3CC1C2C` (stereo unspecified) it was “inactive”; in that of `CN1CC[C@@]23CCCC[C@@H]2[C@@H]1Cc1ccc(O)cc13`, “inactive”.
As for `C=CCN1CCC2(C)c3cc(O)ccc3C[C@H]1[C@H]2C`, the entry is “inactive”.
`C[C@H]1[C@H]2Cc3ccc(O)cc3[C@]1(C)CCN2CCc1ccccc1`: the result was inactive.
With `CC1O[C@@H](O[C@@H]2C(O)C[C@H](O[C@@H]3C(O)C[C@@H](OC4CC[C@@]5(C)C6CC[C@]7(C)C(C8=CC(=O)OC8)CC[C@@]7(O)C6CC[C@@H]5C4)OC3C)OC2C)CC(O)[C@H]1O` (stereo partly specified), the result was inactive.
For `CC(C)=CCN1CC[C@@]2(C)c3cc(O)ccc3C[C@@H]1[C@@H]2C`, the outcome was inactive.
As for `C[C@H]1O[C@@H](O[C@H]2[C@@H](O)C[C@@H](O[C@H]3[C@@H](O)C[C@H](O[C@H]4CC[C@@]5(C)[C@H](CC[C@@H]6[C@@H]5CC[C@]5(C)[C@@H](C7=CC(=O)OC7)CC[C@]65O)C4)O[C@@H]3C)O[C@@H]2C)C[C@H](O)[C@@H]1O`, the entry is “inactive”; as for `COC1C(O)C(C)O[C@@H](OC2CC[C@@]3(C)C4CC[C@]5(C)C(C6=CC(=O)OC6)CC[C@@]5(O)C4CC[C@@H]3C2)C1O` (stereo partly specified), “inactive”.
As to `CC(C)OC(=O)Nc1ccccc1`, the outcome was inactive.
In the case of `C[C@@H]1[C@@H]2Cc3ccc(O)cc3[C@@]1(C)CCN2CCc1ccccc1` it was “inactive”.
